mTORC1 inh: Acumen qHTS Assay for Inhibitors of the mTORC1 Signaling Pathway in MEF (Tsc2-/-, p53-/-) Cells: Sytravon. Tsc2-/- p53-/- MEF, phospho-rpS6 immunofluorescence/PI, 24 h. Potency, µM (highest dose often 38.3 µM), for the others: at the top dose activity change, negative = inhibition, usual class: inhibitors. 44,000 tested, 0.78% active. AID 493208, 2011;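 further: plate controls were DMSO for no effect and rapamycin for full effect; nearly all actives have a fitted effect of over 50% in size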
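Tsc2-/-, p53-/- MEFs (empty-vector stable line) in DMEM + 10% FBS were treated with compounds 24 h at 37 degree Celsius, fixed, and immunostained for phospho-rpS6 (Alexa-488) with propidium iodide counterstain. Laser-scanning cytometry gave % positive cells, normalized against 7.5 nM rapamycin and DMSO.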
OvCa metastasis: Primary qHTS assay for Inhibitors of ovarian cancer metastasis using an organotypic tumor microenvironment (TME) model; SKOV3ip1-GFP adhesion/invasion on 3D omental model, fluorescence; Potency, µM (doses to about 45.8 µM), inactives show at the top dose activity change, negative = inhibition, actives largely listed as inhibitors; 46,000 tested, 0.1% active; AID 1963576, 2024;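 further: plate controls were DMSO wells for no effect and tomatine positive control wells for full effect; nearly all actives have a fitted effect of over 65% in size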
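Primary human omental fibroblast/mesothelial 3D culture pre-formed 48 h. SKOV3ip1-GFP cells added with compounds (0.36-46 umol/L), incubated 2 h RT/16 h 37 C, fixed; GFP cells quantified at 488/509 nm.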
S16 F2sN tox: Cell viability qHTS assay in S16 Pmp22-F2sN cells | S16 Pmp22-F2sN Schwann cells viability, CellTiter-Glo, 24 h | Potency, µM (doses to about 57.5 µM), without a hit: at the highest dose activity change, negative = cytotoxicity, usual class: cytotoxic | 43,000 tested, 0.48% active; further: nearly all actives have a fitted effect of over 65% in size
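Seed 500-1,000 S16 Pmp22-F2sN cells per well in phenol-red-free DMEM with 10% heat-inactivated FBS; pin-add 23 nL compound; incubate 24 h at 37C; add CellTiter-Glo, wait 15 min protected from light; read luminescence.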
PMP22 txn prim: Cell-based coincidence reporter assay to measure PMP22 gene transcription in S16 Pmp22-F2sN cells - Primary screen; S16 Pmp22-F2sN Schwann cells (luciferase reporters placed in the Pmp22 gene), FLuc/NLuc coincidence luminescence, 24 h; Potency, µM (doses to about 57.5 µM), for inactives: top-dose activity change, negative = inhibition, usual class: inhibitors; 43,000 tested, 2% active; AID 1508649, 2021; active means clear falling dose curves in both reporters; inconclusive means both reporters move, but less clearly or upward; inactive means either reporter flat; the % is the NLuc reporter signal
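Schwann cells carrying the coincidence reporter were exposed to library compounds for 24 h at 37C, then lysed and read for FLuc and, after quenching, NLuc luminescence on a CCD imager.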
The depositor's hits bear a star; i = inactive; ? = inconclusive; . = not tested or not shown. Most compounds without a hit are left out; they make up all but 2.6% or so of the library. Unless noted, the call rests on the fitted dose curve; in most records, active means well fitted curve in the direction sought with a large enough effect; inconclusive means small, poorly fitted or top-dose-only effect, or another doubt; inactive means no such curve, though single readings can be large; an effect the other way counts as inactive or inconclusive. Unless noted, on the % scale 0 is the no-effect control and ±100 the full control effect; potency means the concentration at half of the fitted maximal effect.

SMILES | mTORC1 inh | OvCa metastasis | S16 F2sN tox | PMP22 txn prim
CCN(C(=O)CSc1nc2ccccc2nc1Cc1ccc(F)cc1)c1cccc(C)c1 | 4% | 43% | -15% | -51%
CCC(=C(c1ccc(O)cc1)c1ccc(OCCNC)cc1)c1ccccc1 | . | -5% | . | .
Fc1ccc(Nc2nc(Nc3ccc(F)cc3)nc(N3CCOCC3)n2)cc1 | 2.1µM* | 15% | 4% | -20%
CCOc1cccc(C2CC(=O)Nc3cc4c(cc32)OCCO4)c1 (stereo not drawn) | 21µM* | -18% | ? | ?
Cc1ccc(NC(=O)c2c(NC(=O)C(F)(F)F)sc3c2CCCCC3)cc1 | 11% | i | ? | 10µM*
Cc1cc(C)c(S(=O)(=O)NCC(c2cccs2)S(=O)(=O)c2ccccc2)c(C)c1 (stereo not drawn) | ? | ? | 13µM* | ?
O=c1[nH]nc(OCCCc2ccc(Cl)cc2)c(NCc2cccnc2)c1Br | . | -3% | . | .
C[C@H](NCc1ccc2c(c1)nc(NC(=O)c1ccc(-c3cn[nH]c3)s1)n2CCc1ccccc1)C(C)(C)C | . | 19µM* | . | .
Cc1ccc(CNC(=O)CSc2nc3ccsc3c(=O)n2-c2ccc(Br)cc2)cc1 | -5% | 15% | 4% | ?
Cc1cc(C)cc(NC(=O)Cn2c(=O)n(Cc3ccco3)c(=O)c3oc4ccccc4c32)c1 | -11% | ? | -9% | ?
COc1ccc(OC)c(NC(=O)CSC2=Nc3ccccc3C3=NC(CCC(=O)NCc4ccccc4)C(=O)N23)c1 (stereo not drawn) | -1% | 25% | ? | 12µM*
Cc1c(Cl)cccc1-c1ccc(C(=O)Nc2ccc3oc(-c4cccnc4)nc3c2)o1 | 13µM* | ? | -1% | -26%
CN1CCC[C@H]1CCO[C@](C)(c1ccccc1)c1ccc(Cl)cc1 | . | 3% | . | .
CCc1ccc(C(=O)CC2(O)C(=O)N(CCc3ccccc3)c3ccc(Cl)cc32)cc1 (stereo not drawn) | ? | ? | 20µM* | ?
Fc1ccc(NCc2cccn2-c2nnc(N3CCOCC3)s2)cc1 | -1% | -22% | 18% | ?
CCC(=O)N1CCc2cc(Br)cc(S(=O)(=O)N3CCCC(C(=O)NCc4ccc(OC)cc4)C3)c21 (stereo not drawn) | -20% | i | 21% | ?
Cc1ccc(C(=O)Nc2ccccc2)cc1S(=O)(=O)Nc1ccc(Br)cc1 | 8% | 4% | 0% | -1%
Cc1ccc(CN2c3ccccc3-c3nc(SCC(=O)NCCc4ccccc4)ncc3S2(=O)=O)cc1 | 6% | -10% | 2% | 3%
Cc1cccn2c(=O)c3cc(C(=O)NC(C)c4ccccc4)c(=N)n(CCOCCO)c3nc12 (stereo not drawn) | 1% | i | 5% | -28%
CSc1ccc(CCNc2ncnc3onc(C)c23)cc1 | 1% | 4% | ? | 2.2µM*
COC(=O)[C@]12CCC(C)(C)C[C@@H]1[C@@H]1C(=O)C=C3[C@@]4(C)C=C(C#N)C(=O)C(C)(C)[C@@H]4CC[C@@]3(C)[C@]1(C)CC2 | . | 2.3µM* | . | .
C[C@H](NC(=O)c1sccc1OCc1ccc(Cl)cc1)c1ccccc1 | . | -6% | . | .
CCc1ccc(NC(=O)Cn2nnc(C(=O)Nc3cc(C)ccc3OC)c2N)cc1 | -7% | -1% | 14% | ?
CCc1c(C)sc2c1CCN(Cc1ccc(F)cc1)C2c1ccccc1 (stereo not drawn) | 0% | -1% | 8.9µM* | ?
CCc1ccc(NC(=O)c2cc(=O)c3ccc(C)c(C)c3o2)cc1 | ? | -19% | ? | 16µM*
Cc1cccc(NC(=O)c2c(NC(=O)C(F)(F)F)sc3c2CCCCC3)c1 | -13% | ? | ? | 10µM*
CCc1ccc(NS(=O)(=O)c2cc(-c3cnc(C4CC4)o3)ccc2C)cc1 | -28% | i | ? | -51%
CCOc1cc2ncc(C#N)c(Nc3ccc(F)c(Cl)c3)c2cc1NC(=O)C=CCN(C)C | . | -2% | . | .

Screening data as filed in PubChem.
